Among all 16,000 compounds or so, about 5,700 (36%) were called active. Roughly 24% stayed inconclusive and do not appear here. The list shows a part of the results. Unmarked numbers belong to inactive results. Calls come from the whole dose curve; as a rule, active = well fitted curve in the direction sought with a large enough effect; inconclusive = small, poorly fitted or top-dose-only effect, or effect the other way; inactive = no such curve, though single readings can be large or run the other way.
These compounds were tested against Cytochrome P450 1A2 (Homo sapiens) (UniProt P05177) (assay: Cytochrome panel assay with activity outcomes). Conditions: recombinant CYP, pro-luciferin dealkylation, luminescence, p450-cyp1a2; series mostly up to 57.1 µM.
% is set by controls: 0 for no effect and ±100 for the full control effect.

Chain of Cytochrome P450 1A2 (Homo sapiens) (P05177 whole entry, looked up): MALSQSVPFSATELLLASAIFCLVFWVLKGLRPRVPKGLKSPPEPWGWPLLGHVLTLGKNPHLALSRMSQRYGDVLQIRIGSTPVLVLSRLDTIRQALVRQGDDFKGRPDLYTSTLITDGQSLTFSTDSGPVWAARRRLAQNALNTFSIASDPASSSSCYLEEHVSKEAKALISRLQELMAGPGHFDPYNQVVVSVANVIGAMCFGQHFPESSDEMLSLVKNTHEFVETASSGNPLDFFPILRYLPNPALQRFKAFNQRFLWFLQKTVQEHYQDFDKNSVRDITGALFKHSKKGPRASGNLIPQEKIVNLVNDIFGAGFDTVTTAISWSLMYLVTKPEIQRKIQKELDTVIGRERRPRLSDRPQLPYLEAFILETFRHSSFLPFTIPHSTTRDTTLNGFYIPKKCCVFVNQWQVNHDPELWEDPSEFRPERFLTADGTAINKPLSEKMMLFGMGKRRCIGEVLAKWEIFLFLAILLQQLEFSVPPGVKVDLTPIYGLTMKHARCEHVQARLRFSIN

| Structure (SMILES) | AC50 | activity, negative = inhibition |
| --- | --- | --- |
| C[C@H]1CC[C@@]2(NC1)O[C@@H]1C[C@H]3[C@@H]4CC=C5C[C@@H](O)CC[C@]5(C)[C@@H]4CC[C@]3(C)[C@@H]1[C@@H]2C | inactive | – |
| Nc1ccc(S(=O)(=O)c2ccc(NCN3C(=O)NC(=O)C(=O)C3=O)cc2)cc1 | – | -12.8% [at 11.4 µM] |
| CC(=O)O[C@@H]1CN2CCC1CC2 | inactive | – |
| COC(=O)N1CCC2(CCCN(C)C2)CC1 | inactive | – |
| Cc1cccc(NC(=S)NC2CC3CCCC(C2)N3Cc2cccs2)c1 (centres undefined) | inactive | – |
| CCCCc1nc2ccccc2c(=O)n1-c1ccccc1[N+](=O)[O-] | 14.1 µM (active) | – |
| CC[C@H]1CN2CCc3cc(OC)c(OC)cc3[C@H]2C[C@@H]1C[C@H]1NCCc2c1[nH]c1ccc(O)cc21 | – | -7.35% [at 11.4 µM] |
| Nc1ncnc2c1ncn2[C@@H]1O[C@@H](COP(=O)(O)CP(=O)(O)OP(=O)(O)O)[C@H](O)[C@@H]1O | inactive | – |
| CN1CC[C@@]2(CCCN(C(=O)Oc3ccccc3)C2)C1 | inactive | – |
| C=CCN1CCC2(C)c3cc(O)ccc3C[C@H]1[C@H]2C | inactive | – |
| CCCCn1c(N)c(C(=O)NCc2cccs2)c2nc3ccccc3nc21 | 2.82 µM (active) | – |
| O=C1C=C2C=C[C@H]3C[C@@]2(O1)[C@H]1CCCCN31 | inactive | – |
| NCCc1c[nH]c2ccccc12 | 3.16 µM (active) | – |
| NCCCP(=O)(O)O | inactive | – |
| COc1cc(N)c(Cl)cc1C(=O)N[C@@H]1CN2CCC1CC2 | inactive | – |
| C[C@H](NC(C)(C)C)C(=O)c1cccc(Cl)c1 | inactive | – |
| CN1[C@@H]2CC[C@H]1CC(NC(=O)c1nn(C)c3ccccc13)C2 (some centres undefined) | inactive | – |
| COc1ccccc1CC1C(=O)C2CCN1CC2 (centres undefined) | inactive | – |
| CC(C)(C)NC[C@H](O)c1ccccc1Cl | inactive | – |
| CN1[C@H](CC(=O)c2ccccc2)CCC[C@H]1C[C@H](O)c1ccccc1 | 15.8 µM (active) | – |
| COc1ccc(C(=O)NC2CC3CCCC(C2)N3CC(C)C)cc1OC (centres undefined) | inactive | – |
| c1cncc(CNCCN2CCNCC2)c1 | – | 6.05% [at 11.4 µM] |
| NCCCNCCSP(=O)(O)O | inactive | – |
| CC(C(=O)c1c[nH]c2ccccc12)N1CCSCC1 (centres undefined) | 15.8 µM (active) | – |
| Cc1ccc2cc3cc(C(=O)N4CCC5(CC4)OCCO5)oc3nc2c1 | 2.51 µM (active) | – |
| C[C@H]1CN(C2CCC(C#N)(c3ccc(F)cc3)CC2)CC[C@@]1(C(=O)O)c1ccccc1 (some centres undefined) | inactive | – |
| NNC(=O)c1ccc(O)cc1 | inactive | – |
| CN1[C@H]2CC(=O)C[C@@H]1[C@@H](O)C2 | inactive | – |
| C[N+]1([O-])[C@H]2CC[C@H]1CC(OC(=O)[C@@H](CO)c1ccccc1)C2 (some centres undefined) | – | 0.783% [at 2.29 µM] |

— PubChem BioAssay AID1851 (National Center for Advancing Translational Sciences (NCATS), 2009)
